Source: the supplement of paper PMC10037445
The full ranking holds about 2,900 compounds; the median of “IRF Lucia reporter activity, fold change vs agonist alone” is about 0.9, and the highest 2% start at about 2.8. For the sample, the highest values were picked, then their nearest neighbours and some compounds at random.

What was measured:
RAW-Dual [1] = assay: IRF Lucia reporter activity, fold change vs agonist alone; cytotoxicity flag (confluency mask): not cytotoxic; higher = enhanced IRF activity
In short: (§1)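 RAW-Dual macrophages (50,000 cells/well in DMEM, 384-well plates) received 50 nL of library stock by pin tool, then a PRR agonist 1 h later, and were kept at 37 °C, 5% CO2. After 20 hours, supernatant was read for IRF by QuantiLuc luminescence and for NF-κB by QuantiBlue absorbance at 620 nm. Reporter activity is fold change over agonist-alone wells. Cytotoxic wells had IncuCyte confluency below 70% of agonist controls in both mask sets.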

RAW-Dual [2] = assay: IRF Lucia reporter activity, fold change vs agonist alone; higher = enhanced IRF activity; conditions: library stock concentration (final ~1000-fold dilution): 10 mM; cytotoxicity flag (confluency mask): not cytotoxic; agonist: MPLA (TLR4) […]
In short: as §1

[3] = agonist: 3'3'-cGAMP (STING) 10 ug/mL

## CC1(c2cc(-c3cncnc3)c(F)cc2F)CCSC(N)=N1 (stereo unspecified) (library stock concentration (final ~1000-fold dilution): 10 mM)
RAW-Dual [1]; [3]
  IRF Lucia reporter activity: 0.823
RAW-Dual [1]; agonist: LPS (TLR4) 0.1 ug/mL
  IRF Lucia reporter activity: 0.805

## CC1(c2cc(-c3cncnc3)c(F)cc2F)CCSC(N)=N1 (stereo unspecified)
RAW-Dual [2]
  IRF Lucia reporter activity: 0.717

## CCC(C)Nc1cc(C(=O)NC2CC3CCC(C2)N3c2ccc(C(=O)C3CC3)cn2)c(C)cc1C(N)=O (stereo unspecified) (library stock concentration (final ~1000-fold dilution): 10 mM)
RAW-Dual [1]; [3]
  IRF Lucia reporter activity: 0.482
RAW-Dual [1]; agonist: LPS (TLR4) 0.1 ug/mL
  IRF Lucia reporter activity: 0.924

## CCC(C)Nc1cc(C(=O)NC2CC3CCC(C2)N3c2ccc(C(=O)C3CC3)cn2)c(C)cc1C(N)=O (stereo unspecified)
RAW-Dual [2]
  IRF Lucia reporter activity: 0.838

## C[N+]1(C)C2CCC1CC(OC(=O)C(O)c1ccccc1)C2 (stereo unspecified)
RAW-Dual [2]
  IRF Lucia reporter activity: 0.953

## CCCCCCCCCCCCCC(=S)NCCCCC(NC(=O)OCc1ccccc1)C(=O)Nc1ccccc1 (stereo unspecified) (library stock concentration (final ~1000-fold dilution): 10 mM)
RAW-Dual [1]; [3]
  IRF Lucia reporter activity: 0.949
RAW-Dual [1]; agonist: LPS (TLR4) 0.1 ug/mL
  IRF Lucia reporter activity: 1.09

## CN(C)CCOc1ccc(-c2nc(-c3ccncc3)c(-c3ccc4c(c3)CC/C4=N\O)[nH]2)cc1
RAW-Dual [2]
  IRF Lucia reporter activity: 1.04

## COc1ccc2cc(-c3[nH]c(-c4ccc(S(C)=O)cc4)nc3-c3ccncc3)ccc2c1 (stereo unspecified)
RAW-Dual [2]
  IRF Lucia reporter activity: 0.798

## N#Cc1cccc(-c2c[nH]c3ncnc(N4CCOCC4)c23)c1 (library stock concentration (final ~1000-fold dilution): 10 mM)
RAW-Dual [1]; [3]
  IRF Lucia reporter activity: 0.11
RAW-Dual [1]; agonist: LPS (TLR4) 0.1 ug/mL
  IRF Lucia reporter activity: 0.291

## Cc1ccc(Nc2nccc(N(C)c3ccc4c(C)n(C)nc4c3)n2)cc1S(N)(=O)=O.Cl
RAW-Dual [2]
  IRF Lucia reporter activity: 0.646

## C[N+]1(C)C2CCC1CC(OC(=O)C(O)c1ccccc1)C2 (stereo unspecified) (library stock concentration (final ~1000-fold dilution): 10 mM)
RAW-Dual [1]; [3]
  IRF Lucia reporter activity: 1.01
RAW-Dual [1]; agonist: LPS (TLR4) 0.1 ug/mL
  IRF Lucia reporter activity: 1.29

## Cc1nnc(NC(=O)c2nc(S(=O)(=O)Cc3ccc(F)cc3)ncc2Cl)s1 (library stock concentration (final ~1000-fold dilution): 10 mM)
RAW-Dual [1]; [3]
  IRF Lucia reporter activity: 0.0452
RAW-Dual [1]; agonist: LPS (TLR4) 0.1 ug/mL
  IRF Lucia reporter activity: 0.308

## CCS(=O)(=O)O.COC(=O)c1ccc2c(c1)NC(=O)/C2=C(\Nc1ccc(N(C)C(=O)CN2CCN(C)CC2)cc1)c1ccccc1
RAW-Dual [2]
  IRF Lucia reporter activity: 0.215

## CCn1c(=O)c(-c2cc(NC(=O)Nc3ccccc3)c(F)cc2Br)cc2cnc(NC)cc21 (library stock concentration (final ~1000-fold dilution): 10 mM)
RAW-Dual [1]; [3]
  IRF Lucia reporter activity: 0.671
RAW-Dual [1]; agonist: LPS (TLR4) 0.1 ug/mL
  IRF Lucia reporter activity: 0.268

## Cc1ccc(Nc2nccc(N(C)c3ccc4c(C)n(C)nc4c3)n2)cc1S(N)(=O)=O.Cl (library stock concentration (final ~1000-fold dilution): 10 mM)
RAW-Dual [1]; [3]
  IRF Lucia reporter activity: 0.0722
RAW-Dual [1]; agonist: LPS (TLR4) 0.1 ug/mL
  IRF Lucia reporter activity: 0.446

## NC1C(O)OC(CO)C(O)C1O (stereo unspecified) (library stock concentration (final ~1000-fold dilution): 10 mM)
RAW-Dual [1]; [3]
  IRF Lucia reporter activity: 0.143
RAW-Dual [1]; agonist: LPS (TLR4) 0.1 ug/mL
  IRF Lucia reporter activity: 0.267

## CCS(=O)(=O)O.COC(=O)c1ccc2c(c1)NC(=O)/C2=C(\Nc1ccc(N(C)C(=O)CN2CCN(C)CC2)cc1)c1ccccc1 (library stock concentration (final ~1000-fold dilution): 10 mM)
RAW-Dual [1]; [3]
  IRF Lucia reporter activity: 0.0841
RAW-Dual [1]; agonist: LPS (TLR4) 0.1 ug/mL
  IRF Lucia reporter activity: 0.246

## OCCn1cc(-c2ccc3c(c2)CC/C3=N\O)c(-c2ccncc2)n1
RAW-Dual [2]
  IRF Lucia reporter activity: 0.784

## N#Cc1ccc2[nH]c(O)c(-c3ccc(CN4CCOCC4)cn3)c2c1 (library stock concentration (final ~1000-fold dilution): 10 mM)
RAW-Dual [1]; [3]
  IRF Lucia reporter activity: 0.996
RAW-Dual [1]; agonist: LPS (TLR4) 0.1 ug/mL
  IRF Lucia reporter activity: 0.903

## O=C(Nc1ccc(OC(F)(F)Cl)cc1)c1cnc(N2CCC(O)C2)c(-c2ccn[nH]2)c1 (stereo unspecified) (library stock concentration (final ~1000-fold dilution): 10 mM)
RAW-Dual [1]; [3]
  IRF Lucia reporter activity: 0.296
RAW-Dual [1]; agonist: LPS (TLR4) 0.1 ug/mL
  IRF Lucia reporter activity: 1.27

## CC(C)=CCC[C@](C)(O[C@@H]1O[C@H](CO)[C@@H](O)C(O)[C@H]1O)[C@H]1CC[C@]2(C)[C@H]1[C@H](O)CC1[C@@]3(C)CC[C@H](O)C(C)(C)[C@@H]3[C@@H](O[C@@H]3O[C@H](CO)[C@@H](O)[C@H](O)[C@H]3O[C@@H]3O[C@@H](C)[C@H](O)[C@@H](O)[C@H]3O)C[C@]12C (stereo partly specified) (library stock concentration (final ~1000-fold dilution): 10 mM)
RAW-Dual [1]; [3]
  IRF Lucia reporter activity: 1.16
RAW-Dual [1]; agonist: LPS (TLR4) 0.1 ug/mL
  IRF Lucia reporter activity: 1.03

## N#Cc1ccc2[nH]c(O)c(-c3ccc(CN4CCOCC4)cn3)c2c1
RAW-Dual [2]
  IRF Lucia reporter activity: 1.01

## COc1ccc2cc(-c3[nH]c(-c4ccc(S(C)=O)cc4)nc3-c3ccncc3)ccc2c1 (stereo unspecified) (library stock concentration (final ~1000-fold dilution): 10 mM)
RAW-Dual [1]; [3]
  IRF Lucia reporter activity: 0.0441
RAW-Dual [1]; agonist: LPS (TLR4) 0.1 ug/mL
  IRF Lucia reporter activity: 0.466

## COC(=O)C(CC(C)C)NC(=O)c1ccc(NCC(N)CS)cc1-c1cccc2ccccc12.O=C(O)C(F)(F)F (stereo unspecified) (library stock concentration (final ~1000-fold dilution): 10 mM)
RAW-Dual [1]; [3]
  IRF Lucia reporter activity: 0.0714
RAW-Dual [1]; agonist: LPS (TLR4) 0.1 ug/mL
  IRF Lucia reporter activity: 0.736

## OCCn1cc(-c2ccc3c(c2)CC/C3=N\O)c(-c2ccncc2)n1 (library stock concentration (final ~1000-fold dilution): 10 mM)
RAW-Dual [1]; [3]
  IRF Lucia reporter activity: 0.614
RAW-Dual [1]; agonist: LPS (TLR4) 0.1 ug/mL
  IRF Lucia reporter activity: 0.658

## N#Cc1ccc(-c2c(-c3ncn[nH]3)sc(N3CCOCC3)c2C#N)c(F)c1 (library stock concentration (final ~1000-fold dilution): 10 mM)
RAW-Dual [1]; [3]
  IRF Lucia reporter activity: 0.455
RAW-Dual [1]; agonist: LPS (TLR4) 0.1 ug/mL
  IRF Lucia reporter activity: 10.2

## COC(=O)C(CC(C)C)NC(=O)c1ccc(NCC(N)CS)cc1-c1cccc2ccccc12.O=C(O)C(F)(F)F (stereo unspecified)
RAW-Dual [2]
  IRF Lucia reporter activity: 0.882

## CN(C)CCOc1ccc(-c2nc(-c3ccncc3)c(-c3ccc4c(c3)CC/C4=N\O)[nH]2)cc1 (library stock concentration (final ~1000-fold dilution): 10 mM)
RAW-Dual [1]; [3]
  IRF Lucia reporter activity: 0.992
RAW-Dual [1]; agonist: LPS (TLR4) 0.1 ug/mL
  IRF Lucia reporter activity: 3.04
